Bioassay records as filed in PubChem.
FMDV antiviral: foot and mouth disease virus antiviral activity; Potency, µM (highest dose often 57.9 µM), without a hit: at the top dose activity change, negative = inhibition, actives largely listed as inhibitors; 410,000 tested, 1.2% active; FMDV antiviral cell-based qHTS; AID 1159524; calls by dose curve; tested in HEK293T cells; also: read-out not given here; potency is read from the fitted curve at half-maximal effect; nearly all actives have a fitted effect of over 45% in size
HCMV inh: blocks human cytomegalovirus replication | activity change, negative = inhibition, % at 57.5 µM | 410,000 tested, 4.5% active | HFF cells, HCMV-luciferase reporter, 72 h; active compounds read low; in the data active = activity change below about -60%; inconclusive = no clear call, values can overlap the other calls; inactive = above about -39%
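Two-dose cell screen: HFF monolayers treated with compounds and infected with luciferase-expressing HCMV at 1 PFU/cell, 72 h at 37C, then lysed for luciferase measurement.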
HCV inhibitor: inhibitors of hepatitis C virus infection. 340,000 tested, 3.4% active. Potency, µM (doses to about 41.8 µM), for inactives: at the top dose activity change, negative = inhibition, hits mostly inhibitors. Huh7.5.1 HCVcc-Cre infection, luciferase reporter, 44 h; active = well fitted inhibition curve with a large enough effect; inconclusive = small, poorly fitted or top-dose-only effect, or another doubt; inactive = no such curve, though single readings can be large or run the other way; also: potency is read from the fitted curve at half-maximal effect
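Cells (1,000/well) were plated 4 h before compound, then infected with HCVcc-Cre virus (~0.5 moi). After 44 h further culture, infection was read as luciferase luminescence following a 15 min substrate incubation at room temperature.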
Vaccinia mCherry: inhibitors of vaccinia virus infection (mCherry reporter signal); Vaccinia virus mCherry reporter infection, fluorescence; 310,000 tested, 0.63% active; Potency, µM (top dose mostly 36.5 µM), without a hit: top-dose activity change, negative = inhibition, usual class: inhibitors; calls by dose curve; tested in A549 cells; also: potency is read from the fitted curve at half-maximal effect; nearly all actives have a fitted effect of over 35% in size
VACV Venus inh: vaccinia inhibition (Venus reporter); Vaccinia virus Venus reporter expression, fluorescence; 330,000 tested, 0.46% active; Potency, µM (highest dose often 36.5 µM), for inactives: top-dose activity change, negative = inhibition, actives largely listed as inhibitors; calls by dose curve; tested in A549 cells; also: potency is read from the fitted curve at half-maximal effect; nearly all actives have a fitted effect of over 30% in size
* marks the source's active call; other numbers are inactive results; [ ] = dose if it differs, or a comment. Hits are enriched below; roughly 7.3% of the tested compounds scored in any of these assays. % is scaled to controls: 0 for no effect and ±100 for the full control effect.

Results for Cc1nnc(SCC(=O)Nc2cc(C(C)(C)C)nn2-c2ccccc2)s1 ?
FMDV antiviral: -20%; HCMV inh: inconclusive; HCV inhibitor: 8%; Vaccinia mCherry: -11%; VACV Venus inh: -11%

What do the screens show for `CCOc1cccc(C(=O)Nc2ccccc2N2CCN(C(=O)C(C)C)CC2)c1`?
FMDV antiviral: -30%; HCMV inh: inconclusive; HCV inhibitor: -29%; Vaccinia mCherry: -7%; VACV Venus inh: -12%

How did CC(C)Cn1c(SCc2cccc(F)c2)nc2ccsc2c1=O do in these assays?
FMDV antiviral: -2%; HCMV inh: -8; Vaccinia mCherry: -2%; VACV Venus inh: 3%

How did Cc1ccc(-c2nc3cc(C(C)C)ccc3o2)cc1NC(=O)c1cc([N+](=O)[O-])ccc1N1CCOCC1 do in these assays?
FMDV antiviral: 9%; HCMV inh: inconclusive; Vaccinia mCherry: -11%; VACV Venus inh: -11%

Results for CCCCOC(=O)c1ccc(NC(=O)/C(C#N)=C/c2ccc(-c3ccccc3)o2)cc1 ?
FMDV antiviral: -26%; HCMV inh: 0; Vaccinia mCherry: -12%; VACV Venus inh: -11%

How did CCc1nc(N)nc(N)c1-c1ccc(N(C)Cc2ccccc2)c([N+](=O)[O-])c1 do in these assays?
FMDV antiviral: 22µM*; HCMV inh: -97*; HCV inhibitor: inconclusive; Vaccinia mCherry: inconclusive; VACV Venus inh: 1µM*

What do the screens show for `COc1ccc(Cl)cc1NC(=O)CCc1c(C)nc2c(c1C)c(=O)n(C)c(=O)n2C`?
FMDV antiviral: -18%; HCMV inh: -7; Vaccinia mCherry: -1%; VACV Venus inh: 9%

What do the screens show for `O=C(N/N=C/c1cn(-c2cccs2)nc1-c1ccccc1)c1ccccc1Cl`?
FMDV antiviral: 6%; HCMV inh: -17; HCV inhibitor: 11µM*; Vaccinia mCherry: -11%; VACV Venus inh: -16%

How did Cc1cccc(C)c1NC(=O)C(CCc1ccccc1)N(C(=O)c1ccc(F)cc1)c1ccccc1F (stereo unspecified) do in these assays?
HCMV inh: -70*

Results for CC(=O)c1ccc(NC(=O)c2ccc(-c3nc(CSc4ccccc4)c(C)o3)cc2)cc1 ?
FMDV antiviral: inconclusive; HCMV inh: -76*; Vaccinia mCherry: -29%; VACV Venus inh: inconclusive

Results for CC(=O)c1cccc(NC(=O)c2nc(-c3ccccc3)oc2C)c1 ?
FMDV antiviral: -24%; HCMV inh: -4; HCV inhibitor: 16µM*; Vaccinia mCherry: inactive; VACV Venus inh: -4%

How did Cn1cccc1C(=O)N1CCC2(CCN(C(=O)Nc3cccc(F)c3)CC2)CC1 do in these assays?
FMDV antiviral: -15%

How did COc1ccc(/C=C/c2nc3ccccc3c(=O)o2)cc1 do in these assays?
FMDV antiviral: 0%; HCMV inh: -95*; HCV inhibitor: 18%; Vaccinia mCherry: inactive; VACV Venus inh: -18%

Results for CC(=O)c1ccc(NC(=O)c2ccc(-c3nc(CSc4ccc(C)cc4)c(C)o3)cc2)cc1 ?
FMDV antiviral: 0%; HCMV inh: -38; Vaccinia mCherry: -16%; VACV Venus inh: -7%

What do the screens show for `Cc1ccc2nc(-c3cccc(SC4CCCCC4)c3)c(NCc3ccccc3)n2c1`?
FMDV antiviral: 25µM*; HCMV inh: -22; HCV inhibitor: inconclusive; Vaccinia mCherry: -34%; VACV Venus inh: inconclusive

What do the screens show for `COc1ccc(C(=O)NNC(=O)CSc2nc(C(C)C)nc3ccccc23)cc1`?
FMDV antiviral: -14%; HCMV inh: -65*; HCV inhibitor: -12%; Vaccinia mCherry: -12%; VACV Venus inh: -15%

Results for COc1ccc(-n2c(C)cc(C(=O)CSc3ccc(NC(C)=O)cc3)c2C)cc1 ?
FMDV antiviral: 0%; HCMV inh: 8; HCV inhibitor: -6%; Vaccinia mCherry: inactive; VACV Venus inh: -23%

How did CCOC(=O)c1cnc(-n2nc(C)cc2C)nc1NCCc1ccccc1 do in these assays?
FMDV antiviral: inconclusive; HCMV inh: -92*; HCV inhibitor: -20%; Vaccinia mCherry: inconclusive; VACV Venus inh: inconclusive

What do the screens show for `Cc1cc2cc(CCNS(=O)(=O)c3ccc(Br)cc3)c(=O)[nH]c2cc1C`?
FMDV antiviral: -30%; HCMV inh: 37; Vaccinia mCherry: inconclusive; VACV Venus inh: -29%

How did O=C(CSCC(=O)NN=Cc1ccccc1O)NN=Cc1ccccc1O do in these assays?
FMDV antiviral: 56%; HCMV inh: -13; HCV inhibitor: inconclusive; Vaccinia mCherry: inconclusive; VACV Venus inh: inconclusive

How did CCC1CCCCN1Cc1nc2c(c(=O)n(C)c(=O)n2C)n1Cc1c(F)cccc1Cl (stereo unspecified) do in these assays?
Vaccinia mCherry: 6%; VACV Venus inh: -10%
